The source of these data is PubChem BioAssay AID588458 (Sanford-Burnham Center for Chemical Genomics, 2011).

The whole screen tested about 360,000 compounds, of which about 3,000 (0.83%) were called active. The entries come from a sample that favours actives as a whole. Unmarked numbers belong to inactive results. No stated cut-off is given here; in the data, active means inhibition above about 50%; inactive means the rest.

This assay deals with DNA (cytosine-5)-methyltransferase 1 (Homo sapiens) (UniProt P26358). The assay is described as follows: human DNMT1 methyltransferase inhibitors, primary screen, biochemical, molecular beacon, fluorescence, HinP1I cleavage, uHTS (AID 588458). The note with it: at 10 µM, active compounds read high.
DNA (cytosine-5)-methyltransferase 1 (Homo sapiens), sequence (P26358 504-1616 limits assumed): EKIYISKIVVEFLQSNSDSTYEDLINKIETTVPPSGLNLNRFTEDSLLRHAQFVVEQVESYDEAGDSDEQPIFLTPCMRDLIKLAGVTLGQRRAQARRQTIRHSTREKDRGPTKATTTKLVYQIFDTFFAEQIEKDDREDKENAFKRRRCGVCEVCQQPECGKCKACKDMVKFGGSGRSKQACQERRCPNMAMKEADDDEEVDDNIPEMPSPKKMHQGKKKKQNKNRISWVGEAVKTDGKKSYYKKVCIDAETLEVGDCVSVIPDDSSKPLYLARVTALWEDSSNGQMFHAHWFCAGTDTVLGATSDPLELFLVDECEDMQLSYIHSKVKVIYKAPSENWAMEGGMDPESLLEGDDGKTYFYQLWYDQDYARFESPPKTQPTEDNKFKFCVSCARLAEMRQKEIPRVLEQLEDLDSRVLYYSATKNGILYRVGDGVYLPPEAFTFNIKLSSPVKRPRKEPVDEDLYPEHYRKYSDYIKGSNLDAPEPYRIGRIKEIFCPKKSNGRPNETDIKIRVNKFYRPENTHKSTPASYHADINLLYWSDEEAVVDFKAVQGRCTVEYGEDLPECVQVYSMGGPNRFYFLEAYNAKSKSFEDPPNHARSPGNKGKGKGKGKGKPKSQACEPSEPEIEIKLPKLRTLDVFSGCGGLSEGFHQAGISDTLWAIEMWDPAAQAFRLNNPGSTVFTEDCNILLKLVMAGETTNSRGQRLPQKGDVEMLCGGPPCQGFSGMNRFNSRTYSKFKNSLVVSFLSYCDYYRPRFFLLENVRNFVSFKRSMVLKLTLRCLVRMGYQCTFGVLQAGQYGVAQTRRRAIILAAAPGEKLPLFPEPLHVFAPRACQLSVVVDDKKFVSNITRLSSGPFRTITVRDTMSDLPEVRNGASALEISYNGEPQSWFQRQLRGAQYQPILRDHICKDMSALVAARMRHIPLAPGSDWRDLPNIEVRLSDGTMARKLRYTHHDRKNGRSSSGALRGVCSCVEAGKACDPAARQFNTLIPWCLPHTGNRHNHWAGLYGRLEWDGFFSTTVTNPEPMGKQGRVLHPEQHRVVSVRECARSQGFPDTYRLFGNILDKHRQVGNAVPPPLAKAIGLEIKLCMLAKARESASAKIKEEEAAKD
As for `O=C(COC(=O)c1cc(=O)[nH]c2ccccc12)Nc1nc(-c2cccc(Br)c2)cs1`, the inhibition (reported as % activation of signal) is -21.4%. The figure for `COc1ccc(CCNC(=O)CC2SC(=Nc3cc(C)cc(C)c3)NC2=O)cc1OC` (configuration not stated) is 1.89%; for `CCc1ccccc1NC(=O)CN(C)C(=O)c1cc(C2CC2)nn1-c1ccccc1` it is -2.35%. Regarding `Cc1ccc(S(=O)(=O)CCC(=O)OCC(=O)NCCc2ccc(S(N)(=O)=O)cc2)cc1`, the inhibition (reported as % activation of signal) was -1.16%. Consider `O=C(COC(=O)CCC(=O)c1cccs1)NCc1ccco1`, for which the inhibition (reported as % activation of signal) is 72.8% (active). `COc1ccc(Cn2cccc(NC(=O)Nc3ccc(C#N)cc3)c2=O)cc1`: the inhibition (reported as % activation of signal) was 3.12%. On to `CCOC(=O)N1CCN(Cc2nc3c(c(=O)n(C)c(=O)n3C)n2Cc2ccccc2)CC1`, for which the inhibition (reported as % activation of signal) is 1.29%.

With `CC(C)CC(CCc1ccccc1)OS(N)(=O)=O` (configuration not stated), the inhibition (reported as % activation of signal) is 4.1%. Turning to `CCc1c(C)c2c(C)[nH]nc2oc1=O`, the inhibition (reported as % activation of signal) is -3.15%. `COCCNC(=O)CCCn1c(=O)c2ccccc2n(Cc2cccc([N+](=O)[O-])c2)c1=O`: the inhibition (reported as % activation of signal) was -1.32%. Regarding `CN=C1C=C/C(=N/N=c2\ccn(O)cc2C)C=C1C`, the inhibition (reported as % activation of signal) is -3.81%. The figure for `Cc1ccc(SCC(=O)NC(=O)NCc2ccco2)c(C)c1` is 48.3%; for `CCc1ccc(NC(=O)CS(=O)CC(=O)NCCCc2ccccc2)cc1` (configuration not stated) it is 58.9% (active); for `O=C1CSc2ccc(S(=O)(=O)NCc3ccccc3)cc2N1` it is -1.62%.

Consider `CCOc1cc(/C=C/C(=O)OCC(=O)NCCN2C(=O)CSC2=O)ccc1OCC(C)C`, for which the inhibition (reported as % activation of signal) was 8.03%. On to `CCc1nnc(NC(=O)c2cc(S(=O)(=O)N3CCN(CC)CC3)ccc2Cl)s1`, for which the inhibition (reported as % activation of signal) is 1.36%. Take `CC(C)CCNC(=O)c1ccc2c(Cl)c3c(nc2c1)CCC3`: the inhibition (reported as % activation of signal) is -1.49%. For the molecule `Cc1ccc(C(=O)NNC(=O)CSc2nnc3ccccn23)cc1`, the inhibition (reported as % activation of signal) was -3.3%. Consider `O=C(NCC(O)c1nc2ccccc2[nH]1)c1ccc(Br)cc1` (configuration not stated), for which the inhibition (reported as % activation of signal) was -1.63%. `CC(C)c1ccc(Nc2nnc(SCC(=O)c3nnc(-c4ccccc4)o3)s2)cc1`: the inhibition (reported as % activation of signal) was 79.2% (active).

On to `CC(C)Cc1nc(Cl)c(C#N)c2c1CCC2`, for which the inhibition (reported as % activation of signal) is 3.27%. Consider `CC1CCC(C(C)C)C(=O)/C1=C\c1ccc(NC(=O)CCC(=O)O)cc1` (configuration not stated), for which the inhibition (reported as % activation of signal) is 0.83%. Next, `CCOC(=O)C/C(C)=N\Nc1ccc([N+](=O)[O-])cc1[N+](=O)[O-]`: 8.42%; `COc1cccc(NC(=O)c2ccc3c(SCC(=O)O)c4c(nc3c2)CCCC4)c1`: 9.48%; `O=C(NCc1ccco1)C1CCCN(S(=O)(=O)c2cnc[nH]2)C1` (configuration not stated): -1.66%.

`C=CCn1c(=NC(=O)c2ccc(S(=O)(=O)N3CCCC3)cc2)sc2cc(NC(C)=O)ccc21`: the inhibition (reported as % activation of signal) is 57.7% (active).

With `Cc1ccc(-n2c(SCC(=O)N3CCC(C(=O)O)CC3)nc3ccccc3c2=O)cc1C`, the inhibition (reported as % activation of signal) is -1.54%. For the molecule `O=C(COC(=O)c1cnc(Cl)c(Cl)c1)NCc1ccco1`, the inhibition (reported as % activation of signal) was 30.3%. The figure for `CN(Cc1ccc2nsnc2c1)Cc1nc(Cc2cccc(F)c2)no1` is 14.7%; for `CCOc1cc(CNCCN(C)C)c(Cl)cc1OCC(=O)NCCc1ccccc1` it is 2.37%; for `Cc1cc(C)c2cc(C#N)c(N3CCNCC3)nc2c1` it is 6.52%. For `C=CC[C@H](CC(=O)NCCO)C(=O)N[C@@H](COC(=O)[C@@H](CC=C)Cc1ccc(F)cc1)Cc1c[nH]c2ccccc12`, the inhibition (reported as % activation of signal) was -10.1%. For `O=C(c1cc(-c2ccco2)nc2ccccc12)N(Cc1nnc(-c2ccc(Cl)cc2)o1)C1CC1`, the inhibition (reported as % activation of signal) is 13.4%.

In the case of `CCC(=O)N1CCCC1(C)C(=O)Nc1ccc2c(c1)CCN2C(C)=O` (configuration not stated), the inhibition (reported as % activation of signal) is -1.12%. With `COc1ccc(OCC(=O)NNC(=O)C2CCC2)cc1`, the inhibition (reported as % activation of signal) was 0.09%.

Consider `CN(C)/C=C(/C(=O)c1ccc(F)cc1)S(=O)(=O)c1ccc(F)cc1`, for which the inhibition (reported as % activation of signal) was 1.17%. For `C=CC1=C(C(=O)O)N2C(=O)[C@@H](NC(=O)/C(=N\OCC(=O)O)c3csc(N)n3)[C@H]2SC1`, the inhibition (reported as % activation of signal) is 81.2% (active). For the molecule `O=S(=O)(Nc1n[nH]c(C(F)(F)F)n1)c1ccccc1`, the inhibition (reported as % activation of signal) was -0.37%. As to `CC(=O)c1ccc(Nc2nc(C(N)c3ccccc3)cs2)cc1` (configuration not stated), the inhibition (reported as % activation of signal) was 80.3% (active).

Regarding `COC(=O)/C(=C\Nc1ccccc1)NC(=O)c1ccc(Cl)cc1Cl`, the inhibition (reported as % activation of signal) is -1%. As to `CCc1nnc(NC(=O)c2ccco2)s1`, the inhibition (reported as % activation of signal) is 4.22%. As for `CCOC(=O)/C(C#N)=C/c1ccc(OCC(=O)Nc2ccccc2)c(OC)c1`, the inhibition (reported as % activation of signal) was 59.5% (active). In the case of `CCOC(=O)c1c(C)[nH]c2c1-c1ccccc1C(=O)C2=O`, the inhibition (reported as % activation of signal) is 93.5% (active).

Regarding `O=C(NNc1ccccn1)c1ccc(Cl)nc1`, the inhibition (reported as % activation of signal) is 80.7% (active). Take `CCN(CC(=O)Nc1ccc(OC)cc1)C(=O)c1ccc(=O)n(Cc2ccccc2)n1`: the inhibition (reported as % activation of signal) was 4.56%. `CSc1ccc(CNC(=O)c2ccc(NC(=O)C3=CSCCO3)cc2)cc1`: the inhibition (reported as % activation of signal) was 62.1% (active). Next, `Cc1csc(OCC(=O)Nc2ccc(C)c(C)c2)n1`: -0.47%.
